# Inconclusive results are not listed. Activity calls are given as the source filed them. How the source made its calls: active means hit-call score of the fitted dose curve at least 0.9, where 1 is the maximum; inconclusive means response in the unintended direction; inactive means score below 0.9.
# Assay: ATG_XTT_Cytotoxicity: Cytotoxicity Assessment in the Attagene TRANS-FACTORIAL HepG2 Assay (AID 2283584)
# Method: ATG_XTT_Cytotoxicity is a cell-based, single-readout assay that uses HepG2, a human liver cell line, with measurements taken at 24 hours after chemical dosing in a 24-well plate.ATG_XTT_Cytotoxicity is one of one assay component(s) measured or calculated from the ATG_XTT_Cytotoxicity assay. It is designed to make measurements of cell number, a form of viability reporter, as detected with […] signals by XTT cytotoxicity assay technology.Data from the assay component ATG_XTT_Cytotoxicity was analyzed into 1 assay endpoint. This assay endpoint, ATG_XTT_Cytotoxicity, was analyzed in the positive analysis fitting direction relative to DMSO as the negative control and baseline of activity. Using a type of viability reporter, loss-of-signal activity can be used to understand changes in the viability. Furthermore, this assay endpoint can be referred to as a primary readout, because the performed assay has only produced 1 assay endpoint. To generalize the intended target to other relatable targets, this assay endpoint is annotated to the cell cycle intended target family, where the subfamily is cytotoxicity.
# Human liver HepG2 cells are transiently transfected with multiple reporter transcription units (MRTUs) in 6-well plates using FuGene 6 reagent (Roche; 3 ml FuGene/1 mg DNA). The MRTU constructs are regulated by a cis-regulating element (promoter). […] A major difference between the CIS and TRANS system is that in CIS activities of endogenous TFs are measured, whereas the TRANS assay evaluates changes in activities of exogenous, chimeric NR-Gal4 proteins. […] At the end of 24 hour incubation, total RNA was isolated using TriZol reagent (Invitrogen). The isolated RNA is then reverse-transcribed using oligo(dT) primer and Mo-MLV reverse transcriptase (Invitrogen) with DNAse I (Ambion) treatment for 30 min. The one-tenth of the produced cDNA was amplified by PCR using Taq DNA polymerase (Invitrogen) and two reporter sequence-specific primers. The PCR products were fluorescently labeled by primer extension with 6-arboxyfluorescein (6-FAM) 5'-labeled reporter sequence-specific primer (2 min at 95 C, 20 s at 68 C and 10 min at 72 C) and these products were digested with 5U of HpaI (New England Biolabs) for 2h at 37 C. The fragments were purified using Qiaquick PCR columns (Qiagen), analyzed on an ABI 3130xL genetic analyzer (Applied Biosystems) with peak positions identified by using a set of X-rhodamine (ROX)-labeled MapMarker1000 molecular weight standards (BioVentures). The raw capillary electrophoresis data was processed using Attagraph software (Attagene).
row,SMILES,outcome
1,CC(C)OB(OC(C)C)OC(C)C,inactive
2,COc1ccc2[nH]cc(CCNC(C)=O)c2c1,inactive
3,CCCCOCCOC(=O)c1ccccc1C(=O)OCCOCCCC,inactive
4,CCCCCC(=O)O[C@]1(C(C)=O)CC[C@H]2[C@@H]3CCC4=CC(=O)CC[C@]4(C)[C@H]3CC[C@@]21C,inactive
5,CC(CO)(CO)[N+](=O)[O-],inactive
6,CC(C)C(=O)OCC=Cc1ccccc1,inactive
7,NC(=O)c1c(Cl)cccc1Cl,inactive
8,CCC(C)C1CCCCC1=O (stereo not given),inactive
9,CCCC[N+](C)(CCCC)CCCC,inactive
10,CN1CCc2cccc3c2[C@H]1Cc1ccc(O)c(O)c1-3,inactive
11,Cc1ccc(C(C)(C)O)cc1,inactive
12,CC(O)CNCC(C)O (stereo not given),inactive
13,C/C=C(\C)C(=O)OC/C=C(\C)CCC=C(C)C,inactive
14,CCOc1ccc(NC(C)=O)cc1,inactive
15,O=S1(=O)CC=CC1,inactive
16,Nc1cc([N+](=O)[O-])ccc1C(=O)O,inactive
17,CC(=O)CCC=C(C)CCC=C(C)C,inactive
18,c1coc(CNc2ncnc3nc[nH]c23)c1,inactive
19,CC(=N[Si](C)(C)C)O[Si](C)(C)C,inactive
20,CCn1cc(C(=O)O)c(=O)c2ccc(C)nc21,inactive

row,SMILES,outcome
1,CCCCCC1C(=O)CCC1CC(=O)OC (stereo not given),inactive
2,CCC(C)(C)c1cc(O)c(C(C)(C)CC)cc1O,inactive
3,CCNC(=S)NCC,inactive
4,O=[N+]([O-])c1cc(N(CCO)CCO)ccc1NCCO,inactive
5,C=CC(C)CCCC(C)(C)O (stereo not given),inactive
6,CC12CCC(C1)C(C)(C)C2O (stereo not given),inactive
7,CCCCCCCCCCOC(=O)c1ccccc1C(=O)OCCCCCCCC,inactive
8,CC(=O)OC(C)(C)C1CC=C(C)CC1 (stereo not given),inactive
9,CCCO[Si](OCCC)(OCCC)OCCC,inactive
10,C#C[C@]1(O)CC[C@H]2[C@@H]3CCc4cc(O)ccc4[C@H]3CC[C@@]21C,inactive
11,CCCOC(=O)CC,inactive
12,ClCCOCCOCCCl,inactive
13,CCCCCCCCOC(C)=O,inactive
14,COc1ccc(OC)cc1,inactive
15,CC1COC(=O)O1 (stereo not given),inactive
16,c1ccc2scnc2c1,inactive
17,NC(=O)c1cnccn1,inactive
18,CCCO,inactive
19,CC(C)COC(=O)c1ccccc1O,inactive
20,CCCC1CCC(=O)CC1,inactive

# Reference: PubChem BioAssay (EPA / NIEHS)
